Screening results deposited in PubChem by several laboratories.
Calb FLC = affects C. albicans growth with fluconazole; C. albicans CaCi-2 (fluconazole-resistant clinical isolate) + fluconazole, Alamar Blue growth, 48 h; growth inhibition, % (concentration not given with the values); 300,000 compounds, 0.57% hits; AID 1979;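 active = growth inhibition above about 58% in most replicates, limit read from the data, passing the limit was not always enough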;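 note: all wells also contain fluconazole at 8 µg/ml as a sub-toxic cotreatment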
Cardio protect = protects H9c2 cardiomyocytes from peroxide injury. 360,000 compounds, 0.63% hits. protection from H2O2 cell death, % at 20 µM. H2O2 injury protection, ATPLite, 2 h;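 active = compounds giving at least 50% protection of heart cells from peroxide-induced death in the single-dose screen, raw or plate-pattern-corrected value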
Efflux pump inh = antifungal efflux pump inhibition, Nile Red retention | inhibition, % at 10 µM | AID 485275 | 330,000 compounds, 0.44% hits | S. cerevisiae Candida pump triplex;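 active = plate passing quality check with inhibition over a set limit, or well fluorescence over plate mean plus 4 SD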;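 note: Nile Red retained in pooled yeast measured as flow cytometry median fluorescence; higher means more Nile Red kept so more efflux inhibition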
PHOSPHO1 inh = inhibitors of human PHOSPHO1 phosphatase; recombinant PHOSPHO1, absorbance phosphatase assay; inhibition, % at 13.3 µM; 290,000 compounds, 1.1% hits; AID 1565; in the data active = inhibition above about 60%
KCC2 mod = modulates chloride dependent transport by human KCC2 | B-score of Tl+ flux slope (higher = more flux/activation; lower = inhibition) at 10 µM | KCC2 cells, thallium flux FluoZin-2 fluorescence | 190,000 compounds, 2.2% hits | Q9H2X9;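 active = thallium flux slope and its plate-corrected score both differing from the plate sample mean at a set confidence after two filtering rounds, in either direction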;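 note: slope of fluorescence scaled to starting intensity during 10 to 20 s after thallium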
Numbers stand for hits; - = inactive; ? = inconclusive; . = no result given. Compounds with a hit are over-represented: about 3.3% of the library has one in this group of screens.

SMILES | Calb FLC | Cardio protect | Efflux pump inh | PHOSPHO1 inh | KCC2 mod
Cc1ccccc1SCCNC(=O)c1ccccc1Br | - | - | - | 60 | -
O=C(CSc1ccccc1Cl)N1CCOCC1 | - | - | - | - | .
Cc1ccc(C(=O)Nc2nnc(-c3ccco3)o2)cc1 | - | - | - | - | -
Fc1cnc(N2CCOCC2)nc1N1CCc2ccccc21 | - | - | - | - | -3.3
O=C(NNC(=O)c1cccc2ccccc12)c1ccc(Cl)cc1Cl | . | - | . | . | .
Cc1c(NC(=O)c2nn(C(C)C)c(=O)c3ccccc23)c(=O)n(-c2ccccc2)n1C | . | - | . | . | .
Cc1ccc(-c2nnc(SCC(=O)N3CCCC3)o2)cc1C | - | - | - | 92 | -
CCn1cc(CN2CCN(Cc3ccsc3)C(CCO)C2)cn1 (configuration not stated) | - | - | - | - | -
CC1(N(O)/C=C2\C=CC=CC2=O)CCCCC1=O (configuration not stated) | - | - | - | - | -
Cc1cc(=O)n2[nH]c(C)c(-c3ccccc3)c2n1 | - | - | - | - | -
Fc1ccc(C2=Nn3c(Cc4ccccc4F)nnc3SC2)cc1 | - | - | - | 62 | -
Fc1ccc(-c2ccc3c(c2)C2CC3CCN2)cc1 (configuration not stated) | . | - | . | . | .
COc1cc(/C=C2\CC/C(=C\c3cc(OC)c(O)c(OC)c3)C2=O)cc(OC)c1O | . | 65 | - | - | -
Cc1cccc(-c2nnc(SCc3nc4ccccc4[nH]3)n2Cc2ccco2)c1 | - | - | - | 83 | -
COc1ccc(/C=N/Nc2nc(C)cc(-c3ccccc3)n2)c(OC)c1 | - | - | - | - | .
CCOC(=O)c1c(NC(=O)c2nn(C)cc2[N+](=O)[O-])sc(C)c1C | - | - | - | - | -
CC(=O)N1CCC(=NNc2nc3ccccc3s2)CC1 | 99 | - | - | - | -
O=C(CSc1nnc(-c2cnccn2)n1Cc1ccco1)c1ccccc1 | ? | - | - | 90 | -
COc1ccc(C(=O)NN/C(C)=C/C(=O)C(F)(F)C(F)(F)C(F)(F)F)cc1 | 94 | - | - | - | -
COc1cc(C(=O)N/N=C/c2ccc(OC(=O)c3ccccc3)c(OC)c2)ccc1O | - | 52 | - | - | .
CCOC(=O)CSC1=C(C#N)C(=O)NC2(CCCCC2)S1 | - | - | - | 98 | -
Cc1ccc(Cc2c(C3CCCCC3)nc3ccc(Cl)cn23)cc1 | . | - | . | . | .
Clc1ccc(-c2nn3c(C4COc5ccccc5O4)nnc3s2)cc1 (configuration not stated) | - | - | - | 92 | -
CC(C(=O)c1ccccc1)[n+]1cccc(Br)c1 (configuration not stated) | 75.1 | - | - | - | .
CN(C)S(=O)(=O)Oc1cccc(C(=O)Nc2cccc(Cl)c2)c1 | 108 | - | - | - | -
SMILES | Calb FLC | Cardio protect | Efflux pump inh | PHOSPHO1 inh | KCC2 mod
Cn1cccc1CC(=O)NNC(=S)NC(=O)c1ccc(F)cc1 | - | - | - | 92 | -
O=C(N/N=C/c1ccc(O)cc1)c1cc(-c2ccccc2)nc2ccccc12 | - | - | - | - | .
COc1ccc(OCc2nnc(SCC(=O)O)n2N)cc1 | - | - | - | 60 | .
CC(C)CC(=O)NC(=S)NNC(=O)c1ccc(NC(=O)C2CCCCC2)cc1 | 75 | - | - | - | -
Cc1cc(Oc2ccccc2)nc(-c2ccccc2O)n1 | 104.2 | - | - | - | .
CC(C)OC(=O)n1c(=S)oc2ccccc21 | - | - | - | - | -
CC(C)(CCl)C(=O)Nc1ccnc(-c2ccncc2)n1 | - | - | - | - | -
CCOC(=O)N1CCC(=NNC(=O)c2cc3ccccc3cc2O)CC1 | - | - | - | - | -
CC(C)C/C=C1\CCc2c([nH]c3ccccc23)C1=O | - | - | - | - | -
Cc1cc(C)cc(OCC(=O)Nc2cccc(-c3nnc(-c4ccco4)o3)c2)c1 | - | 54 | - | - | .
O=C(CSc1nc2ccccc2o1)NCc1n[nH]c(=O)c2ccccc12 | - | 57.0 | - | - | -
CCN(C[C@H]1N[C@@](C)(C(=O)OC)[C@H]2C(=O)N(Cc3ccccc3)C(=O)[C@@H]12)C(=O)Nc1ccc(Cl)cc1 | . | - | - | . | .
O=C(N/N=C/c1cccc([N+](=O)[O-])c1)c1ccc(Br)cc1 | - | - | - | 65 | -
O=C(Nc1nc(=O)c2ccccc2s1)c1ccccc1 | 87 | - | - | - | 42
CCCCC(=O)NNC(=S)NC(=O)c1cccc([N+](=O)[O-])c1 | - | - | - | 94 | .
Cc1cccc(N2C(=O)C3CCCN3C2=S)c1C (configuration not stated) | . | - | - | . | .
Fc1cccc(-n2cc(-c3ccccc3)c3c(=S)nc[nH]c32)c1 | 101 | 64 | - | - | .
Cc1cc(NC(=O)CSc2nc3ccccc3c(=O)n2Cc2ccccc2)no1 | - | - | - | - | .
O=C1OC(C(=O)NCc2ccccc2)Cc2ccccc21 (configuration not stated) | - | - | - | - | -
Cc1c(OCC(=O)NCC(O)c2ccccc2)ccc2c(-c3ccccc3)cc(=O)oc12 (configuration not stated) | 81 | - | - | - | .
CC(Sc1nc2ccccc2o1)C(=O)O (configuration not stated) | - | - | - | 76.1 | -
Cc1ccc(Cn2c(SCC(=O)N3CC(=O)Nc4ccccc43)nc3ccccc3c2=O)cc1 | - | - | - | - | -
CCOc1ccc(C(=S)NC2CCCCC2)cc1OC | - | - | - | 81 | -
Fc1ccccc1N1CCN(Cc2cc(-c3ccccc3)on2)CC1 | - | - | - | . | .
C=CCOC(=O)CCCCCCCC | . | - | - | . | .
SMILES | Calb FLC | Cardio protect | Efflux pump inh | PHOSPHO1 inh | KCC2 mod
Cc1nc(Nc2ccc3c(c2)OCCO3)c2oc3ccccc3c2n1 | - | - | - | - | -
CCC(=O)NC(NC(=S)Nc1cccc2cccnc12)C(Cl)(Cl)Cl (configuration not stated) | - | - | - | - | -
O=S1(=O)CCN(C2CCCCCC2)CC1 | . | - | . | . | .
CCOc1ccc(NC(=S)/C(=C(\[O-])c2ccc(C)c([N+](=O)[O-])c2)[n+]2ccccc2)cc1 | - | - | - | 93.0 | -
O=C(NNc1ccccc1)C(=O)NNS(=O)(=O)c1ccc(CCCl)cc1 | 86 | - | - | - | -
Cc1cccc(-c2nc3ccccc3c(=O)n2N)c1 | - | - | - | - | .
COc1ccc(N(C(=O)c2cc3ccccc3oc2=O)C2C=CS(=O)(=O)C2)cc1 (configuration not stated) | - | - | - | 61 | -
CN(C)c1ccc(/C=N/Nc2ccc(-n3ccnc3)nn2)cc1 | - | - | - | 86 | -
Cn1c(SCCCC(=O)c2ccccc2)nnc1-c1ccncc1 | - | - | - | 68.0 | -
NS(=O)(=O)c1ccc(NC(=O)CCC(=O)O)cc1 | . | - | . | . | .
O=Nc1c(-c2cccc([N+](=O)[O-])c2)nc2ncccn12 | 94 | - | - | - | -
NC(=O)CSc1nc(N)c2c3c(sc2n1)CCCCC3 | - | - | - | - | -
O=C(N/N=C/c1ccc(OC(=O)c2ccccc2Cl)cc1)c1ccccn1 | - | - | - | - | .
CCN(CC(=O)NCc1ccc(Cl)cc1)C(=O)Cc1ccc(OC)cc1 | - | - | - | - | .
CC(C)NC(=O)N(C)C[C@H]1Oc2ccc(NC(=O)c3ccncc3)cc2C(=O)N([C@H](C)CO)C[C@@H]1C | . | - | - | . | .
